Experimental data from the supplement of paper PMC13380429.
A number with no mark means an inactive call.

System: Vero E6 infected with SARS-CoV-2
Experiment: inhibition of SARS-CoV-2 cytopathic effect; higher = more antiviral protection, active = above 15
Details: 48 h

SMILES | inhibition of SARS-CoV-2 cytopathic effect (1 nM) | inhibition of SARS-CoV-2 cytopathic effect (8.33 nM) | inhibition of SARS-CoV-2 cytopathic effect (100 nM) | inhibition of SARS-CoV-2 cytopathic effect (833.33 nM) | inhibition of SARS-CoV-2 cytopathic effect (10000 nM)
CNC(=O)c1c(I)c(NC(C)=O)c(I)c(C(=O)O)c1I [iothalamic-acid-d3] | -5.17% | -2.14% | -1.59% | 0.31% | -1.65%
CC(C)c1cc2c(cc1S(=O)(=O)O)[C@@]1(C)CCC[C@@](C)(C(=O)O)[C@@H]1CC2 [ecabet] | -2.02% | 0% | -1.76% | 0.14% | -0.11%
CN1CCN(C(c2ccccc2)c2ccc(Cl)cc2)CC1 (stereo not given) [chlorcyclizine] | -1.24% | 1.4% | -0.05% | -3.64% | -10.6%
COc1ccc(Nc2ncnc3ccc(OC)cc23)cc1 | 4.07% | 6.4% | 6.26% | 1.4% | -3.12%
CCN(CC)CCN(Cc1ccc(-c2ccc(C(F)(F)F)cc2)cc1)C(=O)Cn1c(SCc2ccc(F)cc2)nc(=O)c2c1CCC2 [darapladib] | 1.47% | 1.73% | -1.85% | -2.02% | -25.3%
CC(C)[C@H](CO)Nc1nc(Nc2cc(N)cc(Cl)c2)c2ncn(C(C)C)c2n1 [aminopurvalanol-a] | 4.14% | 0.51% | -1.34% | -0.35% | -6.98%
Cc1cc(Nc2cc(CN3CCOCC3)c3nc(C)c(Cc4ccc(Cl)cc4F)n3n2)n[nH]1 | -0.17% | 1% | -1.28% | -6.68% | -11.6%
O=C(Nc1ccc(S(=O)(=O)C(F)(F)F)cc1)C1=CCN(c2ncccc2C(F)(F)F)CC1 | 0.25% | -1.04% | -1.04% | -0.34% | -2.58%
CC(=O)Oc1ccccc1C(=O)Oc1ccccc1C(=O)O [acetylsalicylsalicylic-acid] | -1.51% | 0.51% | 2.44% | -0.27% | 1.17%
Cc1onc(O)c1C[C@@H](N)C(=O)O (racemic) | 0.825% | 1.39% | 2.15% | 2.51% | 1.4%
CC(OC(=O)NCC1(CC(=O)O)CCCCC1)OC(=O)C(C)C (stereo not given) [gabapentin-enacarbil] | -7.45% | -8.92% | -4.27% | -4.9% | -8.44%
CC[C@H](C)[C@H](N)C1=N[C@H](C(=O)N[C@@H](CC(C)C)C(=O)N[C@H](CCC(=O)[O-])C(=O)N[C@H](C(=O)N[C@H]2CCCCNC(=O)[C@H](CC(N)=O)NC(=O)[C@@H](CC(=O)[O-])NC(=O)[C@H](Cc3cnc[nH]3)NC(=O)[C@@H](Cc3ccccc3)NC(=O)[C@H]([C@@H](C)CC)NC(=O)[C@@H](CCCN)NC2=O)[C@@H](C)CC)CS1.[Zn+2] [bacitracin-zinc] | 1.46% | 1.2% | 2.85% | -0.14% | 0.15%
NCCC(Oc1ccc(C(F)(F)F)cc1)c1ccccc1 (stereo not given) [norfluoxetine] | 1.01% | 2.75% | 1.92% | -0.09% | -5.55%
CS(=O)(=O)c1cccc(CNc2nc(Nc3ccc4c(c3)CCC(=O)N4)ncc2C(F)(F)F)c1 | -1.14% | -1.29% | 0.06% | 1.33% | -3.75%
C[C@@H]1CC[C@H]2C(C)(C)[C@H]3C[C@@]12CC[C@@]3(C)O [cedrol] | -1.18% | -3.1% | -1.28% | -1.1% | -1.09%
CCCOc1ccc(S(=O)(=O)N2CCN(CCO)CC2)cc1-c1nc2c(CCC)cn(CC)c2c(=O)[nH]1 [mirodenafil] | -1.57% | 0.66% | -2.49% | -3.18% | -6.03%
C=CCn1c(=O)c2cnc(Nc3ccc(N4CCN(C)CC4)cc3)nc2n1-c1cccc(C(C)(C)O)n1 | -1.29% | 2.7% | 0.63% | -3.99% | -6.53%
CN1C[C@@H]2CN(c3ccc(-c4ccccc4)nn3)C[C@@H]2C1 | 1.02% | -1.9% | 0.67% | 0.54% | -3.37%

SMILES | inhibition of SARS-CoV-2 cytopathic effect (1 nM) | inhibition of SARS-CoV-2 cytopathic effect (8.33 nM) | inhibition of SARS-CoV-2 cytopathic effect (100 nM) | inhibition of SARS-CoV-2 cytopathic effect (833.33 nM) | inhibition of SARS-CoV-2 cytopathic effect (10000 nM)
CCCn1c(=O)c2[nH]c(C3CCCC3)nc2n(CCC)c1=O | 2.33% | 2.47% | 1.58% | -1.44% | 1.86%
O[C@H]([C@H](O)[C@@H]1CO1)[C@H]1CO1 [dianhydrogalactitol] | -0.61% | -1.52% | -3.41% | 0.41% | 2.5%
NC(N)=Nc1nc(CSCC/C(N)=N/S(N)(=O)=O)cs1 [Famotidine] | 1.28% | 0.44% | -0.39% | -0.03% | -0.45%
CC12CCC(C(Br)C1=O)C2(C)C (stereo not given) [3-bromocamphor] | -1.02% | 0.99% | -0.16% | 1.85% | 0.04%
CC(C)NC[C@@H](C(=O)N1CCN(c2ncnc3c2[C@H](C)C[C@H]3O)CC1)c1ccc(Cl)cc1 | -0.34% | -0.39% | -0.29% | 2.69% | 1.98%
COc1cc(-n2cnc3cc(-c4ccc(Cl)cc4)sc3c2=O)ccc1OCCN1CCCC1 | -1.24% | 0.96% | 0.81% | -2.38% | 49.9% (active)
CCCCc1oc2ccc(NS(C)(=O)=O)cc2c1C(=O)c1ccc(OCCCN(CCCC)CCCC)cc1 [dronedarone] | 3.27% | 1.28% | -0.45% | 4.57% | 29.3% (active)
Cc1c(-c2ccc(O)cc2)n(Cc2ccc(OCCN3CCCCCC3)cc2)c2ccc(O)cc12 [bazedoxifene] | -2% | -3.97% | -2.44% | -5.76% | 48.9% (active)
CN1C(CSCC(F)(F)F)Nc2cc(Cl)c(S(N)(=O)=O)cc2S1(=O)=O (stereo not given) [polythiazide] | -0.4% | 0.91% | 3.31% | -0.95% | -1.62%
CC(C)C[C@@H](N)C(=O)N[C@H]1C(=O)N[C@@H](CC(N)=O)C(=O)N[C@H]2C(=O)N[C@H]3C(=O)N[C@H](C(=O)N[C@H](C(=O)O)c4cc(O)cc(O)c4-c4cc3ccc4O)[C@H](O)c3ccc(c(Cl)c3)Oc3cc2cc(c3O[C@@H]2O[C@H](CO)[C@@H](O)[C@H](O)[C@H]2O[C@H]2C[C@](C)(N)[C@H](O)[C@H](C)O2)Oc2ccc(cc2Cl)[C@H]1O [norvancomycin] | -0.51% | 2.53% | 11.9% | 1.73% | -2.8%
CCNC(=O)CC[C@H](N)C(=O)O [L-theanine] | -2.94% | -3.55% | -3.29% | -0.63% | -0.81%
Oc1cc(Cl)ccc1Oc1ccc(Cl)cc1Cl [triclosan] | -1.92% | -0.14% | 1.39% | -0.77% | 7.81%
CN(C)[C@@H]1C(O)=C(C(N)=O)C(=O)[C@@]2(O)C(O)=C3C(=O)c4c(O)ccc(Cl)c4[C@@](C)(O)[C@H]3C[C@@H]12 | 0.81% | 3.66% | 0.73% | 1.21% | -0.28%
Fc1cc(-c2cccc3ncc(-c4cnn(C5CCNCC5)c4)nc23)cc(F)c1CN1CCOCC1 | 1.49% | 2.64% | -2.32% | -1.44% | 63.3% (active)
CN[C@@H]1[C@@H](O)[C@@H](O[C@@H]2[C@@H](O)[C@H](O[C@H]3OC(CN)=CC[C@H]3N)[C@@H](N)C[C@H]2N)OC[C@]1(C)O [Sisomicin (sulfate)] | 0.02% | 0.45% | 0.885% | -0.63% | -0.58%
COc1ccc2cc([C@H](C)C(=O)O)ccc2c1 [naproxen] | 3.38% | 3.96% | 1.16% | -1.2% | 0.68%
CC(C(=O)O)c1ccc(CC2CCCC2=O)cc1 (stereo not given) [loxoprofen] | 0.21% | 3.24% | 2.9% | 0.82% | 2.16%
